Results taken from PubChem BioAssay (NCI).
About 83,000 compounds went through this panel and 20% of them were active in at least one assay; those are over-represented in the sample as a whole.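 Step 1: grow cells in 96-well plates. Step 2: add test compound at a single concentration. Step 3: incubate 48 h. Step 4: record percent growth.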 A number with no mark means an inactive call. Calls of active or inactive are those of the source. The calls were made as follows: active = growth percent below 10; inactive = the rest.

Tests used:
Experiment in all cases: NCI-60 one-dose screen, 48 h (100 = growth as untreated, 0 = no growth, -100 = all killed)
Settings in all cases: 10 µM unless noted
SR leukemia = test system: SR leukemia
RPMI-8226 leukemia = test system: RPMI-8226 leukemia
OVCAR-8 ovarian = test system: OVCAR-8 ovarian
OVCAR-5 ovarian = test system: OVCAR-5 ovarian
OVCAR-4 ovarian = test system: OVCAR-4 ovarian
SK-OV-3 ovarian = test system: SK-OV-3 ovarian
IGROV1 ovarian = test system: IGROV1 ovarian
OVCAR-3 ovarian = test system: OVCAR-3 ovarian
HS 578T breast = test system: HS 578T breast
NCI/ADR-RES ovarian = test system: NCI/ADR-RES ovarian

SMILES	growth (SR leukemia)	growth (RPMI-8226 leukemia)	growth (OVCAR-8 ovarian)	growth (OVCAR-5 ovarian)	growth (OVCAR-4 ovarian)	growth (SK-OV-3 ovarian)	growth (IGROV1 ovarian)	growth (OVCAR-3 ovarian)	growth (HS 578T breast)	growth (NCI/ADR-RES ovarian)
Cc1ccc2c(/C=C/C(=O)c3cc(CN4CCOCC4)c(O)c4nc(C)ccc34)cc(CN3CCOCC3)c(O)c2n1	6.56% (active)	2.37% (active)	11.1%	0.618% (active)	-74.3% (active)	-1.75% (active)	2.95% (active)	-13.2% (active)	29.6%	8.34% (active)
COC1/C=C/OC2(C)Oc3c(C)c(O)c4c(O)c(c(/C=N/N(c5ccccc5)c5ccccc5)c(O)c4c3C2=O)NC(=O)C(C)=C/C=C/C(C)C(O)C(C)C(O)C(C)C(OC(C)=O)C1C (stereo not given)	30.9%	22.6%	63.3%	124%	69.5%	84.8%	100%	59.1%	62.2%	91.9%
c1ccc(Nc2nc3c(s2)CCc2c[nH]cc2-3)nc1	75.8%	89%	90.7%	108%	78%	83.7%	86.2%	74.1%	96%	92.7%
COCCn1cc(-c2nc(-c3cn(CCOC)c4ncccc34)cs2)c2cc(F)ccc21	35.3%	61.3%	62.4%	38.8%	25.4%	76.8%	30.1%	17.6%	70.8%	63.8%
O=C(NC1CCC(Br)CC1)C1CCCC(S(=O)(=O)NC2CCCCC2)C1 (stereo not given)	21.1% [25 µM]	2.82% [25 µM] (active)	7.56% [25 µM] (active)	39.2% [25 µM]	4.59% [25 µM] (active)	1.87% [25 µM] (active)	27.4% [25 µM]	14.3% [25 µM]	46.1% [25 µM]	3.69% [25 µM] (active)
CCCCO[C@@H]1C=C2[C@H]3CC(C)(C)C(=O)C[C@]3(C(=O)O[C@@H]3O[C@H](CO[C@@H]4O[C@H](CO)[C@@H](OC5OC(C)C(O)C(O)C5O)[C@H](O)[C@H]4O)[C@@H](O)[C@H](O)[C@H]3O)CC[C@@]2(C)[C@]2(C)CC[C@H]3C(C)(C)C(=O)CC[C@]3(C)[C@@H]12 (stereo not given in full)	69.9%	20.4%	94.4%	96.1%	75%	91.8%	69.1%	48.7%	85.4%	83.8%
CCN1C2CCC1/C(=C\c1ccccc1)C(=O)/C2=C/c1ccccc1	27.3%	38.2%	22.5%	88.3%	46.1%	78.5%	49.9%	13%	71.4%	15.1%
C=C1CC[C@@H]2C(C)(C)[C@H](O)CC[C@@]2(C)[C@@H]1COc1ccc2ccc(=O)oc2c1	85.5%	6.64% (active)	17%	109%	50.8%	104%	60.7%	46.8%	69.8%	5.04% (active)
CC(C)(Sc1cc(C(C)(C)C)c(O)c(C(C)(C)C)c1)Sc1cc(C(C)(C)C)c(OC(=O)CCC(=O)O)c(C(C)(C)C)c1	78.6%	30.3%	41.3%	87%	67%	80.3%	55.9%	46.8%	67.4%	61.5%
Cc1[nH]c(C(=O)Nc2ccccc2OC2CCN(CCN3CCOCC3)CC2)c(Cl)c1Cl	10.3%	67.4%	101%	96.4%	97.7%	111%	101%	109%	93.8%	97.6%
O=C(CSc1nnnn1-c1ccccc1)Nc1ccc(Oc2ccccc2)cc1	7.48% (active)	117%	97.3%	92.2%	101%	102%	61.9%	100%	99.2%	96.7%
Nc1c(Br)cc2c(c1Br)Cc1cc([N+](=O)[O-])ccc1-2	64.3%	91.3%	95.4%	112%	85.4%	92.2%	135%	111%	104%	104%
Cc1cccc(N2C(=O)/C(=C/C(Cl)=C/c3ccc([N+](=O)[O-])cc3)SC2=S)c1C	2.55% (active)	-13.1% (active)	9.93% (active)	22.8%	19.8%	72.7%	-40.5% (active)	-21.4% (active)	27.8%	7.84% (active)
COc1cc(Cc2cc(-c3ccccc3)nn(Cc3ccccc3)c2=O)cc(OC)c1OC	36%	24.8%	31.9%	69.7%	35.3%	82.3%	53.1%	46.9%	74.9%	30.5%
Cc1ccc(S(=O)(=O)N2CCCN(c3nc(-c4ccccc4)nc4nc(-c5ccccc5)oc34)CC2)cc1	92.2%	89.6%	95.4%	105%	103%	107%	90.2%	114%	103%	102%
O=c1oc2c(cc1-c1ccccc1)c[n+]([O-])c1ccccc21	103%	98.2%	94.9%	102%	98.6%	104%	102%	112%	99.9%	109%
N#CSc1c[nH]c2ccc(/C=C/C(=O)/C=C(O)/C=C/c3ccc4[nH]cc(SC#N)c4c3)cc12	2.57% (active)	3.93% (active)	9.71% (active)	67.4%	18.6%	100%	3.73% (active)	18.3%	51.7%	46.4%
O=C1C=C(SCCO)C(=O)c2ccccc21	-16.1% (active)	12.9%	28.9%	87.7%	39.1%	105%	68.6%	-3.21% (active)	2.8% (active)	4.12% (active)
N=C(N)c1ccc(-c2ccc(-c3ccccc3)o2)o1	-15% (active)	9.58% (active)	34.4%	72.8%	63.1%	45.9%	45.3%	17%	45.6%	36.3%
O=C(/C=C/C12c3ccccc3C(c3ccccc31)C1C(=O)NC(=O)C12)c1ccc(I)cc1 (stereo not given)	25.2%	3.09% (active)	35.6%	73.4%	84.8%	83%	55.6%	9.43% (active)	49.1%	50.9%
CCOC(=O)C/C(=N\Nc1cc(=O)[nH]c2ccc(OC)cc12)C(=O)OCC	67%	68.5%	103%	96.6%	101%	121%	92.4%	109%	91.8%	103%
CCCC(=O)NC(c1ccc2c(c1)OCO2)c1cc(Cl)c2cccnc2c1O (stereo not given)	10.9%	17.7%	10.6%	54%	19.3%	29.8%	16.2%	17.6%	44.4%	1.56% (active)
CN(C)CCn1c(=O)c2ccccc2n2nc3ccccc3c12	46.8%	101%	79.2%	105%	83.9%	94.5%	74.9%	99.2%	97.8%	76.7%
c1csc(-c2cn3nc(-c4c[nH]c5ccccc45)sc3n2)c1	14.5%	17.1%	29.2%	37.1%	45%	26.4%	30.6%	-7.97% (active)	29.1%	12%
Oc1nc(NCc2ccccc2)sc1/C=C1\C=Nc2ncccc21	2.17% (active)	87.1%	47.9%	82.2%	96.4%	53.9%	67.2%	53.5%	53.2%	73.7%
C=C(C)[C@@H]1CC[C@]2(C(=O)N3CCNCC3)CC[C@]3(C)[C@H](CC[C@@H]4[C@@](C)(CCC(=O)N5CCNCC5)[C@H](C(=C)C)CC[C@]43C)[C@@H]12	-15.2% (active)	12.1%	47.8%	104%	81.9%	101%	101%	70.7%	92.4%	95.6%
